High-throughput results from PubChem.
Hits are enriched below; roughly 2.8% of the tested compounds scored in any of these assays.
GLP1R inv ag = qHTS of GLP-1 Receptor Inverse Agonists (Inhibition Mode) | Glucagon-like peptide 1 receptor (Homo sapiens), P43220 | HEK293 GLP-1R CRE-luciferase, luminescence, 24 h; GLP-1R form is constitutively active | Potency, µM (top dose mostly 38.3 µM), inactives show at the highest dose activity change, negative = inhibition, actives largely listed as inhibitors | 1.6% of 410,000 active; further: on the % scale 0 is the no-effect control and ±100 the full control effect; nearly all actives have a fitted effect of over 55% in size
Target sequence (P43220 whole entry, looked up): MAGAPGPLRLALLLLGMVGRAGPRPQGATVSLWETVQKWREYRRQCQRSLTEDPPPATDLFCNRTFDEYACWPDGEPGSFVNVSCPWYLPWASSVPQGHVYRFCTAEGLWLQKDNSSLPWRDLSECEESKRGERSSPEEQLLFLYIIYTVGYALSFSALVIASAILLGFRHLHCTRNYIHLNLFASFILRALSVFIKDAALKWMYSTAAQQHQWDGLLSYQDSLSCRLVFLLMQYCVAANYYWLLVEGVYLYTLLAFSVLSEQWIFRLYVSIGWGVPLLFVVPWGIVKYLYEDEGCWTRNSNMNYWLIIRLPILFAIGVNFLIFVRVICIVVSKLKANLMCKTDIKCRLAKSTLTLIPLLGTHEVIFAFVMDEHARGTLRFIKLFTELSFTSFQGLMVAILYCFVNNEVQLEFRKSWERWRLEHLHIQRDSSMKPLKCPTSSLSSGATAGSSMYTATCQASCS
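GLP-1R inverse agonism mode: basal reporter luminescence in engineered HEK293 cells measured after one day of compound exposure at 37 deg C, with a 12 min room-temperature detection step.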
HEK293 tox = qHTS of GLP-1 Receptor Inverse Agonists: Cytotox Screen | HEK293 cAMP-luciferase reporter cells, luminescence, 24 h | 0.13% of 410,000 active | Potency, µM (top dose mostly 38.3 µM), inactives show top-dose activity change, negative = inhibition, hits mostly inhibitors;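 further: loss of luciferase light is scored as toxicity; on the % scale 0 is the no-effect control and ±100 the full control effect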
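Seeding density was 200 cells/uL; after overnight-length (12 h) culture, 23 nL compounds went on for 24 h at 37 °C. Readout used a luciferase detection reagent, luminescence taken after 12 min at room temperature.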
Mito fusion yeast = qHTS Assay for Small Molecule Inhibitors of Mitochondrial Division or Activators of Mitochondrial Fusion. S. cerevisiae fusion-defective mutant growth rescue, CellTiterGlo 48 h. Potency, µM (series often up to 46.1 µM), without a hit: at the highest dose growth rescue (activation), actives largely listed as activators. 0.23% of 320,000 active; further: % of control where 0% means no effect; nearly all actives have a fitted effect of over 45% in size
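Luminescent cell viability in 1536-well qHTS format served as the measure of rescued growth in ts fusion-mutant S. cerevisiae cultured on non-fermentable YPEG for 48 hours at 37C.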
BRCA1 expr act = qHTS Assay to Identify Small Molecule Activators of BRCA1 Expression; Potency, µM (titrated, usually from 46.1 µM), inactives show at the highest dose activation, actives largely listed as activators; AID 624202, 2012; MCF7-BRCA1-FFLuc reporter, luminescence, 48 h; response scale: scaled: vehicle 0%, 10 µM genistein 100%; 1.1% of 380,000 active; further: nearly all actives have a fitted effect of over 80% in size
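Using MCF7 cells harboring a BRCA1 firefly luciferase reporter, plated 2 h before compound pinning, the screen measured luminescence after 48 h incubation. Responses were normalized to DMSO and 10 microM genistein, then fitted for concentration-effect.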
GLP1R ag = qHTS of GLP-1 Receptor Agonists. AID 624172, 2012. Glucagon-like peptide 1 receptor (Homo sapiens), P43220. HEK293 GLP-1R CRE-luciferase, luminescence, 4-6 h; cells express a hypersensitive GLP-1R form. 0.007% of 380,000 active. Potency, µM (series often up to 45.6 µM), inactives show at the top dose activation, most hits filed as activators; further: % of control where 0% means no effect
An asterisk follows results filed as active; ? = inconclusive; . = no result shown; [ ] = remark or other dose. The call rests on the fitted dose curve; in most records, active means well fitted curve in the direction sought with a large enough effect; inconclusive means small, poorly fitted or top-dose-only effect, or another doubt; inactive means no such curve, though single readings can be large; an effect the other way counts as inactive or inconclusive. Potency means the concentration at half of the fitted maximal effect.

SMILES	GLP1R inv ag	HEK293 tox	Mito fusion yeast	BRCA1 expr act	GLP1R ag
COc1ccc(C(NC(=O)C(C)C)c2c(O)ccc3ccccc23)cc1 (configuration not stated)	?	?	-1%	-31%	3%
Cc1cccc2nc(-c3ccccc3)nc(N3CCC(O)(c4ccc(Cl)cc4)CC3)c12	3.5µM*	-3%	28%	-89%	-12%
CCCCOc1ccc(C(=O)Nc2ccc(N3CCN(C)CC3)cc2)cc1	-14%	-3%	-1%	-31%	-1%
COc1cc(NC(=O)c2ccco2)c(OC)cc1NC(=O)CCC(=O)Nc1cc(C)cc(C)c1	0%	-9%	0%	-22%	-4%
O=C1[C@H]2[C@@H](c3ccc(Cl)cc3)N3C(=O)N(c4cccc(F)c4)C(=O)[C@@]3(Cc3ccc(Cl)cc3)[C@H]2C(=O)N1C1CCCCC1	15%	10%	6%	-27%	-6%
CN(C)c1ccc(/C=C2\C(=O)/C(=C/c3ccc(N(C)C)cc3)c3ccccc32)cc1	.	.	.	-48%	.
CCc1ccc(NC(=O)CSC2=Nc3ccccc3C3=NC(CCC(=O)NCc4ccco4)C(=O)N23)cc1 (configuration not stated)	-8%	1%	.	.	.
NC(=O)C1(N2CCCCC2)CCN(Cc2nc(-c3cccs3)no2)CC1	-3%	6%	1%	-1%	9%
O=C(Nc1nc(-c2cccs2)cs1)C1=COCCO1	21%	8%	4%	4µM*	10%
O=C1c2ccccc2C(=O)N1CCc1c[nH]c2ccccc12	-26%	-17%	21%	2.2µM*	18%
Cc1ccc(C)c(N2CCN(C(=O)CCc3nc(-c4ccccc4C(F)(F)F)no3)CC2)c1	?	2%	.	66%	3%
CCc1ccc(OC2(C)CCN(Cc3ccc(SC)cc3)C2)cc1 (configuration not stated)	-6%	-2%	.	-6%	3%
O=C(N/N=C/C=C/c1ccc2c(c1)OCO2)c1ccc([N+](=O)[O-])cc1	-5%	12%	-2%	-2%	1%
C/C(=N\NC(=O)c1ccc(O)cc1)c1ccc(NC(=O)Cc2ccccc2)cc1	?	?	-2%	8.9µM*	3%
Cc1ccc(OCC(=O)Nc2ccc(F)cc2)c([N+](=O)[O-])n1	14%	-4%	1%	82%	16%
O=C(c1ccc([N+](=O)[O-])s1)N1CCN(c2ccccc2)CC1	-3%	-9%	-6%	-54%	0%
Cc1cc(SCC(=O)NC2(C#N)CCCCC2)nc2c(C)cccc12	10µM*	-8%	17%	-26%	2%
Cc1ccc2c(c1)Oc1ccc(NC(=O)CCl)cc1C(=O)N2	11µM*	?	-2%	-76%	7%
CCOC(=O)N1CCC(NC(=O)c2cc3c(=O)[nH]c4ccccc4c3n2C)CC1	2%	16%	-7%	-6%	5%
Clc1cccc(CSc2nc3ccncc3[nH]2)c1	5%	5%	2%	8.9µM*	9%
CSCCC(NC(=O)c1ccco1)C(=O)NC1CCC(C)CC1 (configuration not stated)	11%	3%	.	3.5µM*	8%
O=C(/C=C/c1ccc(O)c(O)c1)c1ccccc1O	16%	?	4%	0%	12%
CC(C)(C)OC(=O)N(CCc1ccccc1)Cc1ccc(OCc2cccc(NC(=O)C3CC3)c2)cc1	7.9µM*	9%	.	-31%	-3%
Cc1onc(-c2c(F)cccc2Cl)c1C(=O)N1CCc2ccccc21	0%	-22%	3%	-21%	-14%
N=C1S/C(=C\c2cn[nH]c2-c2ccc(F)cc2)C(=O)N1c1ccccc1F	18%	7%	3%	7.1µM*	2%
SMILES	GLP1R inv ag	HEK293 tox	Mito fusion yeast	BRCA1 expr act	GLP1R ag
CS(=O)(=O)c1ncc(Cl)c(C(=O)N(Cc2ccc(Cl)cc2)Cc2ccco2)n1	8.9µM*	?	.	.	.
Cc1ccc(C)c(NC(=O)C(Cc2ccccc2)n2cccc2)c1 (configuration not stated)	10µM*	-8%	.	.	.
NC(=O)CSc1nnc(-c2ccoc2)o1	3%	-8%	3%	5%	-2%
C#CCn1c(=NC(=O)CSC(C)=O)sc2cc(F)ccc21	3.5µM*	?	0%	-3%	5%
O=C(COc1ccc2ccccc2c1)N1CCCC1	14%	-6%	5%	11µM*	3%
CC#CCCCC(=O)Nc1ccccc1C(=O)O	7%	6%	-2%	11µM*	-15%
O=C(CCNS(=O)(=O)c1ccccc1C(F)(F)F)NCCCSc1ccccc1	13µM*	2%	2%	-24%	10%
CCCCn1nc(NC(=O)CCC)c2cc3cc(OC)ccc3nc21	?	93%	-2%	13µM*	7%
O=C(Cn1cc(/C=N/NC(=O)c2cccc3ccccc23)c2ccccc21)Nc1ccc(F)cc1	1.6µM*	7%	-16%	-12%	-1%
CC(C)NC(=O)c1cc(-c2ccc(Br)cc2)on1	1%	-3%	-1%	?	-14%
OC(c1ccc(F)cc1)c1ncc(-c2ccccc2Cl)[nH]1 (configuration not stated)	13%	8%	.	11µM*	17%
O=C(NCCCNC(=O)c1cncc(O)c1)c1cncc(O)c1	-6%	10%	0%	12%	-1%
Cc1cc(C(=O)CSc2nnc(-c3ccco3)o2)c(C)n1-c1ccc2c(c1)OCCO2	?	4%	8%	-30%	-11%
CCN1C(=O)/C(=C\c2nc3ccccc3c(=O)n2CC)c2ccccc21	?	-4%	24%	-66%	16%
NNC(=O)c1cccc(COc2ccc(Br)cc2)c1	5µM*	-16%	-20%	?	-2%
Cc1cccc(N(C)C(CNS(=O)(=O)c2ccccc2)c2ccccc2)c1 (configuration not stated)	10µM*	4%	.	.	.
Cc1oc(-c2ccc(Cl)cc2)cc1C(=O)N1CCC1(C)C(=O)O (configuration not stated)	11%	5%	.	8.9µM*	-6%
